Measurements as given in PubChem BioAssay (NCI).
The panel holds about 83,000 compounds, 20% with a hit somewhere; the sample as a whole holds those more often.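 Activity criterion: percent growth below 10, measured after cells in 96-well plates were exposed to a single compound concentration for 48 hours.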 Activity calls are given as the source filed them.

Each molecule was assayed on MDA-MB-468 breast (assay: NCI-60 one-dose screen, 48 h (100 = growth as untreated, 0 = no growth, -100 = all killed)). Settings: 10 µM unless noted.
`C#Cc1ccc(NC(=O)c2ccc(/C=C/C(=O)c3nccn3C)cc2)cc1` was tested, and the growth was -54.6% (active).
In the case of `O=C1OC(/C=C/c2ccccc2)=NC/1=C/c1ccccc1[N+](=O)[O-]`, the growth is reported as 101% (inactive).
For `C=CCn1cc(-c2nc3ccccc3s2)c2cc(-c3ccc4c5c(cccc35)C(=O)N(CCO)C4=O)ccc21`, the growth was 96% (inactive).
In the case of `O=C(C(Br)C(Br)c1ccccc1)C(Br)C(Br)c1ccccc1` (stereo not given), the growth is reported as -44.4% (active).
`CC(=O)CSC(C)=O` was tested, and the growth was 99.1% (inactive).
For `N#Cc1ccc2nc[nH]c2c1`, the growth was 87.6% (inactive).
With `CN1CCN(CCNc2nccc(-c3c(-c4cccc(O)c4)nc4sccn34)n2)S1(=O)=O` the growth was 79.4% (inactive).
In the case of `CNCCNc1nc2ccccc2c2c(=O)c3cc(OC)ccc3sc12`, the growth is reported as 44.7% (inactive).
For `Cc1ccc(C(=O)O)o1`, the growth was 112% (inactive).
In the case of `C#CCCCCCCC[C@@H]1OC(=O)[C@H]([C@@H](C)CC)NC(=O)[C@@H]([C@@H](C)CC)NC(=O)CC(=O)[C@@H]1C`, the growth is reported as 101% (inactive).
`CC/C(=C(/c1ccc(Cl)cc1)c1ccc(OCCN2CCCCC2)cc1)c1ccc(OC)cc1` was tested, and the growth was 26.5% (inactive).
In the case of `COc1cc(/C=N/NC(=O)c2ccccc2Nc2cccc(C(F)(F)F)c2)cc(OC)c1OC`, the growth is reported as -20.8% (active).
In the case of `CCOC(=O)/C(C)=C\c1ccc(OC)c(OC)c1`, the growth is reported as 103% (inactive).
`COc1cc2c(cc1OC)-c1ccc3cc4c(cc3c1N(CCCn1ccnc1)C2)OCO4` was tested, and the growth was -63.7% (active).
For `CCCCCN1C(=O)/C(=c2\sc3n(c2=O)C2C(NN=3)N(CC)C(=O)N2CC)c2ccccc21` (stereo not given), the growth was 5.08% (active).
